# Screen size: about 5,500 compounds; about 2,000 (36%) were called active. Another 18% or so got no clear call; they are omitted. The list shows a part of the results. Values without a mark were called inactive. Rule as the data show it: active = normalized growth mostly below about 0.91 (no sharp cut-off); inconclusive = no clear call, values can overlap the other calls; inactive = mostly above about 0.92.
# Assay: chemical genetic growth profiling, strain panel (AID 1159580);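 also: tested at 20 µM; growth read once vehicle control cultures reached saturation at 30 °C; 1 = growth at the plate median or of vehicle wells; lower values mean less growth of the strain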
# Details: growth OD
# [1] = S. cerevisiae deletion strains, locus YAL013W, strain DEP1, stronger effect = lower value
# [2] = S. cerevisiae deletion strains, locus YBR229C, strain ROT2, stronger effect = lower value
# [3] = S. cerevisiae deletion strains, locus YDL101C, strain DUN1, stronger effect = lower value
# [4] = S. cerevisiae deletion strains, locus YDL134C, strain PPH21, stronger effect = lower value
# [5] = S. cerevisiae deletion strains, locus YDR150W, strain NUM1, stronger effect = lower value
# [6] = S. cerevisiae deletion strains, locus YEL061C, strain CIN8, stronger effect = lower value
# [7] = S. cerevisiae deletion strains, locus YGR078C, strain PAC10, stronger effect = lower value
# [8] = S. cerevisiae deletion strains, locus YHR030C, strain SLT2, stronger effect = lower value
# [9] = S. cerevisiae deletion strains, locus YHR087W, strain rtc3, stronger effect = lower value
# [10] = S. cerevisiae deletion strains, locus YJR043C, strain POL32, stronger effect = lower value
# [11] = S. cerevisiae deletion strains, locus YJR075W, strain HOC1, stronger effect = lower value
# [12] = S. cerevisiae deletion strains, locus YKL190W, strain CNB1, stronger effect = lower value
# [13] = S. cerevisiae deletion strains, locus YLR039C, strain RIC1, stronger effect = lower value
# [14] = S. cerevisiae deletion strains, locus YLR058C, strain SHM2 (second series), stronger effect = lower value
# [15] = S. cerevisiae deletion strains, locus YLR085C, strain ARP6, stronger effect = lower value
# [16] = S. cerevisiae deletion strains, locus YLR262C, strain YPT6, stronger effect = lower value
# [17] = S. cerevisiae deletion strains, locus YML094W, strain GIM5, stronger effect = lower value
# [18] = S. cerevisiae deletion strains, locus YMR219W, strain ESC1, stronger effect = lower value
# [19] = S. cerevisiae deletion strains, locus YMR263W, strain SAP30, stronger effect = lower value
# [20] = S. cerevisiae deletion strains, locus YMR307W, strain GAS1, stronger effect = lower value
# [21] = S. cerevisiae deletion strains, locus YNL153C, strain GIM3, stronger effect = lower value
# [22] = S. cerevisiae deletion strains, locus YNL298W, strain CLA4 (second series), stronger effect = lower value
# [23] = S. cerevisiae deletion strains, locus YNL322C, strain KRE1, stronger effect = lower value
# [24] = S. cerevisiae deletion strains, locus YNR030W, strain Alg12, stronger effect = lower value
# [25] = S. cerevisiae deletion strains, locus YPL055C, strain LGE1, stronger effect = lower value
# [26] = S. cerevisiae deletion strains, locus YPL241C, strain CIN2, stronger effect = lower value
# [27] = S. cerevisiae deletion strains, locus YPR135W, strain CTF4, stronger effect = lower value
# [28] = S. cerevisiae deletion strains, locus YOL006C, strain TOP1, stronger effect = lower value
smiles,measurement,setting,value
CCOC(=O)Nc1ccsc1C(=O)OC,normalized growth,[1],0.997
same,normalized growth,[2],1
same,normalized growth,"S. cerevisiae deletion strains, locus YCL061C, strain MRC1, stronger effect = lower value",0.999
same,normalized growth,[3],0.988
same,normalized growth,[4],1
same,normalized growth,[5],0.975
same,normalized growth,[6],0.974
same,normalized growth,[7],0.986
same,normalized growth,[8],1
same,normalized growth,[9],1
same,normalized growth,[10],1
same,normalized growth,[11],0.986
same,normalized growth,[12],1
same,normalized growth,[13],0.983
same,normalized growth,[14],1
same,normalized growth,[15],0.988
same,normalized growth,[16],0.996
same,normalized growth,[17],0.985
same,normalized growth,[18],1
same,normalized growth,[19],1.02
same,normalized growth,[20],1.07
same,normalized growth,[21],0.987
same,normalized growth,[22],1.02
same,normalized growth,[23],0.983
same,normalized growth,[24],1.01
same,normalized growth,[25],0.981
same,normalized growth,[26],1.08
same,normalized growth,[27],0.947
COC(=O)c1sccc1NC(=O)C1CC1,normalized growth,[1],0.991
same,normalized growth,[2],1
same,normalized growth,[3],0.995
same,normalized growth,[5],0.942
same,normalized growth,[6],0.979
same,normalized growth,[7],0.978
same,normalized growth,[8],1.01
same,normalized growth,[9],0.99
same,normalized growth,"S. cerevisiae deletion strains, locus YJL187C, strain SWE1, stronger effect = lower value",0.977
same,normalized growth,[10],1.02
same,normalized growth,[11],0.99
same,normalized growth,[13],1.01
same,normalized growth,[14],0.976
same,normalized growth,[15],0.92
same,normalized growth,[16],1.07
same,normalized growth,[17],0.962
same,normalized growth,[18],0.981
same,normalized growth,[19],0.988
same,normalized growth,[20],1.06
same,normalized growth,[21],1.01
same,normalized growth,[22],1
same,normalized growth,[23],0.979
same,normalized growth,[24],0.989
same,normalized growth,[28],0.982
same,normalized growth,[25],0.97
same,normalized growth,[26],0.97
same,normalized growth,[27],1.03
same,normalized growth,"S. cerevisiae strains, strain wild type, stronger effect = lower value",0.992
COC(=O)c1sccc1-c1ccc(C(C)=O)o1,normalized growth,[1],0.956
same,normalized growth,[2],0.975
same,normalized growth,[3],0.953
same,normalized growth,[4],0.974
same,normalized growth,[5],0.982
same,normalized growth,[6],0.949
same,normalized growth,[7],0.947
same,normalized growth,[8],0.722
same,normalized growth,[9],0.97
same,normalized growth,[10],0.977
same,normalized growth,[11],0.956
same,normalized growth,[12],0.976
same,normalized growth,[13],0.945
same,normalized growth,[14],0.965
same,normalized growth,[15],0.751 (active)
same,normalized growth,[16],0.961
same,normalized growth,[17],0.898
same,normalized growth,[18],0.978
same,normalized growth,[19],0.977
same,normalized growth,[21],0.982
same,normalized growth,[22],0.841
same,normalized growth,[23],0.935 (active)
same,normalized growth,[24],0.885 (active)
same,normalized growth,[28],0.727 (active)
same,normalized growth,[25],0.974
same,normalized growth,[26],0.891
same,normalized growth,[27],0.773
COC(=O)C1C2CC3c4[nH]c5cc(OC)ccc5c4CCN3CC2CC(OC(=O)c2cc(OC)c(OC)c(OC)c2)C1OC (stereo not given),normalized growth,[1],0.996
same,normalized growth,"S. cerevisiae deletion strains, locus YAL040C, strain CLN3, stronger effect = lower value",1.07
same,normalized growth,"S. cerevisiae deletion strains, locus YDR363W, strain ESC2, stronger effect = lower value",1
same,normalized growth,"S. cerevisiae deletion strains, locus YER002W, strain NOP16, stronger effect = lower value",0.99
same,normalized growth,[11],1
same,normalized growth,[19],1
same,normalized growth,"S. cerevisiae deletion strains, locus YNL128W, strain TEP1, stronger effect = lower value",0.98
same,normalized growth,"S. cerevisiae deletion strains, locus YNL175C, strain NOP13, stronger effect = lower value",1
same,normalized growth,"S. cerevisiae deletion strains, locus YNL197C, strain WHI3, stronger effect = lower value",0.989
same,normalized growth,"S. cerevisiae deletion strains, locus YNL224C, strain SQS1, stronger effect = lower value",1.04
same,normalized growth,"S. cerevisiae deletion strains, locus YOR083W, strain WHI5 (second series), stronger effect = lower value",0.934
same,normalized growth,[25],1.02

# Source: PubChem BioAssay AID1159580 (chemical genetic matrix, 2015)
